Common to all, as to experiment: NCI-60 one-dose screen, 48 h (100 = growth as untreated, 0 = no growth, -100 = all killed)
Common to all, as to conditions: 10 µM unless noted

Assay [1] has as its system HCT-15 colon.
The subject of assay [2] is HT29 colon.
For assay [3], the system named is SNB-75 CNS.
Assay [4] relates to SNB-19 CNS.
The subject of assay [5] is U251 CNS.
Assay [6] has as its system PC-3 prostate.
Assay [7] relates to SK-MEL-5 melanoma.
For assay [8], the system named is UACC-62 melanoma.
In assay [9] the test system is LOX IMVI melanoma.
Assay [10] concerns SK-MEL-28 melanoma.
Assay [11] deals with SK-MEL-2 melanoma.
Assay [12] deals with EKVX NSCLC.
Assay [13] relates to SN12C renal.
Assay [14] has as its system UO-31 renal.
Assay [15] concerns TK-10 renal.
For assay [16], the system named is ACHN renal.
Assay [17] has as its system CAKI-1 renal.
Assay [18] relates to CCRF-CEM leukemia.
Assay [19] deals with MOLT-4 leukemia.
Assay [20] deals with A498 renal.

SMILES strings stand for the structures. The panel holds about 83,000 compounds, 20% with a hit somewhere; the sample as a whole holds those more often.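 Single-concentration screen, 48 h exposure, 96-well plates. Endpoint: percent growth. Below 10 = active.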 Unmarked numbers belong to inactive results. Activity calls are given as the source filed them.

Take `Cc1cccc(N2C(=O)/C(=C/C(Cl)=C/c3ccc([N+](=O)[O-])cc3)SC2=S)c1C`: the growth in assay [1] was -20.3% (active); in assay [2], -7.89% (active); in [3], -19.1% (active); in assay [4], 26.3%; in assay [5], 4.72% (active); in assay [6], 8.37% (active). Further, the growth in assay [7] was -33.4% (active); in [8], 0.485% (active); in [9], -70.4% (active); in [10] it was 24.2%; in assay [11] it was 64%; in assay [12] it was -3.56% (active). Further, the growth is -13.4% (active) in assay [13]; -72.6% (active) in assay [14]; -9.69% (active) in [15]; -84.1% (active) in [16]; 35.7% in assay [17]; 3.24% (active) in [18]. Moreover, in [19], the growth is 5.73% (active).
Take `CCOC(=O)C(CCN(C)C)c1ccccc1` (stereo not drawn): the growth is 105% in assay [1]; 92.1% in [2]; 81.1% in [3]; 105% in [4]; 103% in assay [5]; 86.6% in assay [6]. In addition, the growth in assay [7] is 103%; in assay [8], 102%; in assay [9] it was 98.3%; in assay [10], 97.8%; in [11], 101%; in [12], 101%. Moreover, the growth in assay [13] was 99.5%; in assay [14], 90.9%; in assay [15], 95%; in assay [16], 104%; in [17] it was 94.5%; in [18], 93.2%. Further, in [19], the growth is 116%.
On to `Cc1ccc(OCCOCCOCCOc2ccc(C)n(O)c2=S)c(=S)n1O`, for which the growth is 35.8% in assay [1]; 30% in assay [2]; 59.2% in assay [3]; 33.8% in [4]; 31.1% in assay [5]; 34.7% in [6]. The growth is 58.3% in [7]; 15.6% in assay [8]; 30.5% in [9]; 48.8% in [10]; 57% in [11]; 24.9% in assay [12]. For the same compound, the growth was 28.7% in [13]; 42% in assay [14]; 64% in assay [15]; 44.6% in [16]; 31.7% in assay [17]; 11.2% in [18]. Further, the growth in [19] was 10.7%.
Take `Cc1nn(-c2ccc([N+](=O)[O-])cc2)c2ncnc(N/N=C/c3ccccc3O)c12`: the growth is 26.2% in assay [1]; 30.1% in assay [2]; 37.9% in assay [3]; 18% in assay [4]; 11.4% in [5]; 27% in assay [6]. In addition, the growth in assay [7] is -42% (active); in [8] it was -11.3% (active); in [9] it was 6.25% (active); in assay [10], 22%; in [11] it was 31.6%; in [12], -0.848% (active). Further, the growth is 6.16% (active) in assay [13]; -11.5% (active) in [14]; 35.5% in assay [15]; 12% in [16]; 3.95% (active) in assay [17]; 65.6% in [20]. In addition, the growth is -12.4% (active) in assay [18] and 4% (active) in assay [19].
For `COc1cc2c(c(OC)c1OC)C(=O)CC(c1cccc(C(=O)Nc3ccccc3Br)c1)O2` (stereo not drawn), the growth in [1] was 88.1%; in [2] it was 84%; in assay [3], 76.2%; in [4], 88.4%; in [5] it was 94.8%; in [6], 68.4%. The growth in assay [7] was 80.2%; in assay [8], 80.8%; in assay [9], 84.2%; in assay [10], 104%; in assay [11], 87.7%; in [12], 99.1%. For the same compound, the growth was 80% in [13]; 70.2% in assay [14]; 94.2% in assay [15]; 89.7% in assay [16]; 84.6% in assay [17]; 68.9% in assay [18]. In addition, the growth in [19] was 68.6%.
For `Cn1c(=O)c2[nH]c(SC/C(=N/O)c3ccc(Br)cc3)nc2n(C)c1=O`, the growth is 76.4% in [1]; 70% in assay [2]; -27.2% (active) in assay [3]; 38.6% in assay [4]; 1.08% (active) in [5]; 49.3% in assay [6]. In addition, the growth in assay [7] is 33.4%; in assay [8] it was -14.2% (active); in assay [9], 36.9%; in assay [10], 45.6%; in [11], 33.6%; in assay [12] it was 43.2%. Further, the growth is 17% in assay [13]; 4.1% (active) in assay [14]; -30.6% (active) in assay [15]; -58.4% (active) in assay [16]; -45.3% (active) in assay [17]; 83.9% in assay [18]. The growth in [19] is 94.7%.
For the compound `COc1ccc2c(c1)oc1c(C)c3c(c(C)c12)C(=O)N(CCOS(C)(=O)=O)C3=O`, the growth was 102% in [1]; 101% in assay [2]; 103% in [3]; 95.4% in assay [4]; 108% in assay [5]; 96.5% in assay [6]. The growth in [7] is 101%; in [8], 87.8%; in assay [9] it was 90.3%; in [10], 102%; in [11], 101%; in [12], 107%. Besides, the growth in assay [13] is 94%; in assay [14], 88.2%; in assay [15], 124%; in assay [16], 97.1%; in assay [17], 95.4%; in assay [18] it was 100%. The growth in [19] was 94.7%.
As for `CCCCNC(=O)c1ccc2c(c1)nc(-c1ccccc1)n2C1CCCCC1`, the growth in assay [1] is 72.5%; in assay [2], 50.3%; in [3] it was 114%; in assay [4] it was 110%; in assay [5], 99%; in [6], 90.9%. For the same compound, the growth is 93.7% in assay [7]; 87.3% in assay [8]; 92.6% in assay [9]; 106% in assay [10]; 101% in [11]; 88.4% in assay [12]. Also, the growth in assay [14] is 79.1%; in assay [15], 130%; in [16] it was 102%; in assay [17] it was 109%; in [20], 101%; in assay [18], 86.5%. In assay [19], the growth was 94.6%.

The values above are taken from PubChem BioAssay (NCI).
